Pf growth 48h = inhibits P. falciparum growth in the first generation, 48 h | 5.9% of 310,000 active | Potency, µM (titrated, usually from 28.7 µM), for the others: top-dose activity change, negative = inhibition, usual class: inhibitors | P. falciparum luciferase growth in erythrocytes, 48 h | AID 504832; further: potency means the concentration at half of the fitted maximal effect; on the % scale 0 is the no-effect control and ±100 the full control effect
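Here the parasites carry a stable luciferase gene and grow inside erythrocytes in Albumax-based RPMI medium with compound for one erythrocytic cycle. Activity is scored as loss of luminescent signal.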
Shiga toxin inh = Shiga toxin inhibition; Vero cells, Shiga toxin protein synthesis inhibition reporter; inhibition, % at 38.7 µM; 9.2% of 290,000 active; AID 2315; in the data active means inhibition mostly above about 28%, no sharp cut-off; inactive means mostly below about 43%; further: 0% is about no effect
Cycloheximide cs = affects cycloheximide protein synthesis inhibition readout, counter-screen. cell reporter, cycloheximide protein synthesis inhibition counterscreen. max response, %. 12% of 300,000 active; in the data active means max response mostly above about 13%, no sharp cut-off; inactive means mostly below about 14%; further: read at 38.3 µM for the half of the compounds with a filed dose; 0% is about no effect
Lassa entry inh = Lassa virus entry inhibition | AID 540256 | 1.2% of 300,000 active | Lassa virus pseudotype entry inhibition, cell reporter | Potency, µM (highest dose often 37.9 µM), for the others: top-dose activity change, negative = inhibition, hits mostly inhibitors; calls by dose curve; tested in HEK293 cells; further: potency means the concentration at half of the fitted maximal effect; on the % scale 0 is the no-effect control and ±100 the full control effect; nearly all actives have a fitted effect of over 50% in size
Pf growth 96h = P. falciparum growth inhibition at 96 hours; P. falciparum luciferase reporter growth, 96 h; Potency, µM (titrated, usually from 28.7 µM), for inactives: at the highest dose activity change, negative = inhibition, most hits filed as inhibitors; 6.9% of 320,000 active; AID 504834; further: potency means the concentration at half of the fitted maximal effect; on the % scale 0 is the no-effect control and ±100 the full control effect
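Delayed-death screen, second-generation endpoint: infected erythrocytes, 2% hematocrit, 0.05% parasitemia final; 96 hours at 37 C, 5% CO2; luciferase detection reagent; luminescence decrease equals reduced growth.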
MARV entry inh = Marburg virus entry inhibition; Marburg virus pseudotyped entry inhibition, cell reporter; Potency, µM (series often up to 37.8 µM), for the others: at the highest dose activity change, negative = inhibition, actives largely listed as inhibitors; 1.8% of 300,000 active; AID 540276; calls by dose curve; tested in HEK293 cells; further: potency means the concentration at half of the fitted maximal effect; on the % scale 0 is the no-effect control and ±100 the full control effect
Active calls of the source: *; i = inactive; ? = inconclusive; . = no result shown; [ ] = dose if it differs, or a comment. An excerpt weighted towards active compounds, which were near 19% of everything screened. Unless noted, the call rests on the fitted dose curve; in most records, active means well fitted inhibition curve with a large enough effect; inconclusive means small, poorly fitted or top-dose-only effect, or another doubt; inactive means no such curve, though single readings can be large or run the other way.

SMILES	Pf growth 48h	Shiga toxin inh	Cycloheximide cs	Lassa entry inh	Pf growth 96h	MARV entry inh
O=C(Nc1ccc(CN2CCOCC2)cc1)c1ccc(N2CCCC2)c([N+](=O)[O-])c1	?	-4	-1	0%	27%	-21%[46.1 µM]
COC(=O)c1ccc(NC2=C(Cl)C(=O)OC2OC(=O)c2ccccc2)cc1 (stereo not drawn)	10%	36	42*	-3%[46.1 µM]	52%[1.15 µM]	-14%[46.1 µM]
CCCCOc1ccc(CNC(=O)NS(=O)(=O)c2ccc(OCC(C)C)cc2)cc1	.	-7	-4	9%	10%	-10%
Cc1cccc(C)c1OCc1cc(C(=O)NCC2CC2)no1	?	88	10*	-24%[46.1 µM]	15µM*	?
O=C(Nc1nccs1)C(c1ccccc1)N1CCCCC1 (stereo not drawn)	2%	23	9	10%	8%	?
C[C@@H](O)[C@H]1C(=O)N2C(C(=O)O)=C(S[C@@H]3CN[C@H](CNS(N)(=O)=O)C3)[C@H](C)[C@H]12	16%	.	.	.	23%	.
Cc1cccc(OCC(=O)NCCNC(=O)c2ccncc2)c1	-1%	-1	-6	-1%	?	-10%[46.1 µM]
COc1ccc(S(=O)(=O)N2Cc3ccccc3CC2C(=O)Nc2nccs2)cc1OC (stereo not drawn)	26%	92*	43*	?	.	?
CCOC(=O)[C@@H]1[C@H]2COc3ccc(Br)cc3[C@@H]2N2C(=O)N(c3ccc(OC)cc3)C(=O)[C@]12C	-2%	-6	-4	.	3.3µM*	.
Cc1ccc(NC(=O)Cc2cc(C(=O)O)c3ccccc3n2)c(C)c1	?	43	13	15µM*	?	12µM*
COc1ccc(/C=N\NC(=O)c2nn(C)cc2Cl)cc1CN1CCOCC1	28%	10	2	-1%	51%	11%
CCOc1ccc(NC(=O)CNS(=O)(=O)c2c(C)cc(C)cc2C)cc1	2%	-4	-2	-2%	16%	-8%
COc1ccc(-c2nnc(OCc3ccccc3)c3ccccc23)cc1	?	-7	1	?	?	?
CCS(=O)(=O)N1CCc2nc(-c3ccccc3)sc2C1	170%	72*	48*	.	392%	.
COc1cccc(NC(=O)C(=O)NCCCn2ccnc2)c1	58%	57	34*	20%	?	-9%[46.1 µM]
Cn1c(CCNC(=O)c2ccco2)nc2cc(NC(=O)c3ccccc3)ccc21	53%	80*	36*	?	?	?
CCC(C)c1ccc(NC(=O)C/C(C)=N/NC(=O)c2cnccn2)cc1 (stereo not drawn)	-10%	48*	24*	?	?	2%
CCOc1ccc(-n2c(O)c(/C=N/NC(=O)C3COc4ccccc4O3)c3ccccc3c2=O)cc1 (stereo not drawn)	14%	-9	5	-22%	69%	-1%
O=C(c1ccco1)N1CCN(c2ncnc3scc(-c4cccs4)c23)CC1	12µM*	-12	-3	?	?	-8%
CC(C)C(=O)NC(=S)Nc1ccccc1N1CCN(C(=O)c2ccc(Cl)cc2)CC1	1.5µM*	-19	32*	?	-28%	?
Cc1ccc(Nc2ncnc3c2cnn3C)cc1	28%	61*	27*	.	?	.
CCOc1ccc(NS(=O)(=O)c2cc(NC(=O)c3ccc(C)cc3)ccc2Cl)cc1	?	-14	17*	?	?	?
CC(=O)Nc1ccc(NC(=O)c2ccc(-c3ccc([N+](=O)[O-])cc3)o2)cc1	-5%	1	-2	.	12%	.
NC1=NC[C@H](Cc2ccccc2)N1CCCCC1CCCCC1	?	1	-1	.	12µM*	.
Cc1ccc(-c2nc3ncccc3o2)cc1NC(=O)C(C)C	?	20	-2	11%[46.1 µM]	6%	13%[46.1 µM]
SMILES	Pf growth 48h	Shiga toxin inh	Cycloheximide cs	Lassa entry inh	Pf growth 96h	MARV entry inh
C[C@@]12C(=O)Nc3ccc(Br)cc3C(=O)N1[C@H]1c3cc(Cl)ccc3OC[C@@H]1[C@@H]2c1ccccc1	3.7µM*	.	.	.	3.3µM*	.
Cc1cc(Nc2cccc(F)c2)n2nc(C)nc2n1	?	-4	0	.	9.3µM*	.
O=C(NCCN1C(=O)C2C3C=CC(C3)C2C1=O)Nc1ccc(Br)cc1 (stereo not drawn)	.	65*	83*	.	125%	.
Cc1cc(C)n2nc3nc4c(cc3c2n1)CCCC4	-32%	35	15	2%	?	1%
O=C(CCCc1nc(-c2ccccc2Cl)no1)NC1CCCCC1	6%	-3	-3	-5%	-3%	?
COc1ccc([N+](=O)[O-])cc1NC(=O)c1ccc(N(Cc2ccccc2Cl)S(C)(=O)=O)cc1	34%	-14	-2	?	?	?
O=C(Nc1cc(S(=O)(=O)N2CCOCC2)ccc1N1CCCCC1)c1ccccc1	?	.	.	-12%	4.7µM*	2%
O=C(Nc1ccc(F)cc1F)c1c2c(nc3ccccc13)C(=O)N(C1CCCCC1)C2	.	.	.	0%[46.1 µM]	.	.
Cc1ccc2nc(-c3ccc(N4C(=O)CC(N5CCN(CCO)CC5)C4=O)cc3)sc2c1 (stereo not drawn)	78%	68*	37*	1%	88%	0%
COc1ccc(-c2cn(-c3ccccc3)c3[n+]2CCS3)cc1	0.93µM*	18	2	?	0.1µM*	?
Cc1nc([N+](=O)[O-])c(C(=O)OCc2ccccc2)n1C	45%	22	10	-1%[46.1 µM]	?	6%[46.1 µM]
CCOC(=O)c1ccc(-c2ccc(C=O)o2)cc1	264%	80*	48*	?	i	-22%
CCOC(=O)c1nn(-c2ccc(Cl)cc2)c(=O)c(C#N)c1C	-18%	.	-2	.	1%	.
O=c1c2c(-c3ccccc3)csc2ncn1/N=C/c1cccc([N+](=O)[O-])c1O	-5%	-9	1	-9%[46.1 µM]	94%	?
COCC(C)n1c(SCC(=O)Nc2sccc2C(N)=O)nc2ccccc2c1=O (stereo not drawn)	9.3µM*	.	.	.	?	.
COc1ccccc1CC(=O)N1CCCC(CCC(=O)NCc2ccccc2F)C1 (stereo not drawn)	-3%	24	7	.	1%	.
CN(C)Cc1c(O)ccc2c3c(c(=O)oc12)CCCCC3	?	-51	-3	26%	.	?
O=C(Cc1ccccc1)N1CCN(Cc2cccnc2)CC1	.	22	2	-7%	34%	12%
COC(=O)c1cc(S(=O)(=O)N2CCN(C3CCCCC3)CC2)c[nH]1	23%	-3	-2	.	27%	.
Clc1ccc2nc(-c3cccc(SC4CCCCC4)c3)c(NCc3ccccc3)n2c1	4.1µM*	.	.	.	3.7µM*	.
O=C(Nc1nc2nc(-c3ccccc3)cc(-c3ccccc3)n2n1)c1ccco1	2.9µM*	-5	9	?	.	?
Cc1cc(=O)n(-c2ccc3ccccc3n2)[nH]1	-12%	51*	47*	?	3%	-1%
CC(C)(C)c1ccc2c(c1)N(CC(=O)NCCCN1CCN(c3ccccc3F)CC1)C(=O)CO2	.	.	.	-14%[46.1 µM]	.	.

Screens (PubChem)
